Experimental data published in PubChem BioAssay (NCI).
About 79,000 compounds went through this panel and 15% of them were active in at least one assay; those are over-represented in the sample as a whole. Active and inactive are the calls of the source. No stated cut-off is given here; in the data, active means growth inhibition above about 70%; inactive means the rest.

Legend:
[1] = NCI Yeast Anticancer Drug Screen. Data for the rad52 strain (AID 147);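 further: 0% = growth of vehicle-treated control cultures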; conditions: S. cerevisiae rad52 mutant growth inhibition, active compounds read high
Summary of the method: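 DNA repair-defective yeast; compound exposure; growth scored against vehicle controls.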

[2] = NCI Yeast Anticancer Drug Screen. Data for the wt1 strain (AID 149);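 further: 0% = growth of vehicle-treated wt1 cultures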; conditions: S. cerevisiae wt1 strain (SPY 50644) growth inhibition, active compounds read high
Summary of the method: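 Readout: yeast growth inhibition, normalised to vehicle controls, in the wt1 strain exposed to test compounds.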

[3] = NCI Yeast Anticancer Drug Screen. Data for the rad50EPP+ strain (AID 151);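 further: 0% = growth of vehicle-treated control cultures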; conditions: S. cerevisiae rad50 mutant strain, active compounds read high
Summary of the method: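 rad50EPP+ yeast treated with test compounds. Readout: growth vs vehicle control.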

[4] = NCI Yeast Anticancer Drug Screen. Data for the mgt1 strain (AID 153); conditions: S. cerevisiae mgt1 mutant growth inhibition, active compounds read high
Summary of the method: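 Growth inhibition relative to vehicle controls was scored for the mgt1 yeast strain after compound exposure.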

[5] = NCI Yeast Anticancer Drug Screen. Data for the rad50 strain (AID 155);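 further: 0% = growth of vehicle-only cultures of the same strain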; conditions: S. cerevisiae rad50 strain growth inhibition, active compounds read high
Summary of the method: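 Compounds were tested on a yeast strain with an engineered DNA damage repair alteration; the reported value is growth inhibition normalised to vehicle treatment.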

[6] = NCI Yeast Anticancer Drug Screen. Data for the mec2-1 strain (AID 157); conditions: S. cerevisiae mec2-1 strain, active compounds read high
Summary of the method: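 Growth inhibition is read against vehicle-treated controls after compound exposure of the mec2-1 yeast strain, which is defective in DNA damage repair or cell cycle control.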

[7] = NCI Yeast Anticancer Drug Screen. Data for the rad14 strain (AID 159);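 further: 0% = growth of vehicle-treated control cultures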; conditions: S. cerevisiae rad14 strain growth inhibition, active compounds read high
Summary of the method: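 Compound-treated yeast with a defined DNA-repair lesion; growth inhibition normalised to vehicle-treated cultures.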

[8] = NCI Yeast Anticancer Drug Screen. Data for the sgs1 mgt1 strain (AID 161);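 further: 0% = growth of cultures given vehicle only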; conditions: S. cerevisiae sgs1 mgt1 strain, active compounds read high
Summary of the method: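 This yeast growth screen uses a strain with defined DNA-repair lesions; compound-treated growth is compared with vehicle-treated growth.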

[9] = NCI Yeast Anticancer Drug Screen. Data for the CLN2oe strain (AID 163);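 further: 0% = growth of vehicle-only control cultures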; conditions: S. cerevisiae CLN2oe strain, active compounds read high
Summary of the method: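 Compound-treated yeast; growth vs vehicle ctrl = % inhibition. Genetically altered strain (cell-cycle control).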

[10] = NCI Yeast Anticancer Drug Screen. Data for the cln2 rad14 strain (AID 165);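 further: 0% = growth equal to vehicle treated cultures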; conditions: S. cerevisiae cln2 rad14 strain, active compounds read high
Summary of the method: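 Growth inhibition, relative to vehicle-treated controls, is the read-out. The test organism is a yeast strain with defined genetic alterations, cln2 rad14.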

[11] = NCI Yeast Anticancer Drug Screen. Data for the bub3 strain (AID 167); conditions: S. cerevisiae bub3 mutant strain, active compounds read high
Summary of the method: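 Growth of a checkpoint-deficient yeast mutant is measured after compound exposure. Values represent inhibition relative to vehicle.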

[12] = NCI Yeast Anticancer Drug Screen. Data for the wt2 strain (AID 169);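 further: 0% = growth of vehicle-treated yeast cultures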; conditions: S. cerevisiae wt2 strain growth inhibition, active compounds read high
Summary of the method: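 Compound exposure of yeast; growth compared with vehicle controls; inhibition reported.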

[13] = NCI Yeast Anticancer Drug Screen. Data for the mlh1 strain (AID 171);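 further: 0% = growth of vehicle-treated control cultures of the same strain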; conditions: S. cerevisiae mlh1 strain growth inhibition, active compounds read high
Summary of the method: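 Compounds are applied to a genetically altered yeast strain, and its growth is compared with that of vehicle-treated cultures to give percent inhibition.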

[14] = NCI Yeast Anticancer Drug Screen. Data for the sgs1 strain (AID 173);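 further: 0% = growth of vehicle-only control cultures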; conditions: S. cerevisiae sgs1 mutant, active compounds read high
Summary of the method: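 Compounds applied to genetically altered yeast; growth compared with vehicle-treated cultures to give % inhibition.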

[15] = NCI Yeast Anticancer Drug Screen. Data for the mlh1 rad18 strain (AID 175); conditions: S. cerevisiae mlh1 rad18 strain growth inhibition, active compounds read high
Summary of the method: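 Cells of a genetically altered yeast strain, deficient in DNA damage repair, were treated with compound. Their growth was then compared with that of vehicle-treated cultures to give inhibition.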

[16] = NCI Yeast Anticancer Drug Screen. Data for the rad18 strain (AID 177); conditions: S. cerevisiae rad18 mutant growth inhibition, active compounds read high
Summary of the method: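 Compounds are applied to a repair-deficient yeast strain, and growth is compared with that of vehicle-treated cultures to give percent inhibition.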

[17] = at 5.0 µM (retest, dose inferred, filed as 0.5)
[18] = at 50.0 µM (retest, dose inferred, filed as 5.0)

Measured: growth inhibition

O=C(O)c1ccccc1-c1ccccc1C(=O)Nc1ccc2c(c1)Cc1ccccc1-2
active: [1]; at 100.0 µM 90% | [2]; at 100.0 µM 90% | [4]; at 100.0 µM 98% | [5]; at 50.0 µM 71.2% | [5]; at 100.0 µM 88% | [6]; at 50.0 µM 73.5% | [6]; at 100.0 µM 99% | [7]; at 33.0 µM 71% | [7]; at 100.0 µM 97% | [9]; at 100.0 µM 98% | [10]; at 50.0 µM 92.3% | [11]; at 50.0 µM 83.2% | [11]; at 100.0 µM 96% | [12]; at 100.0 µM 96% | [13]; at 100.0 µM 97% | [14]; at 100.0 µM 94% | [15]; at 50.0 µM 76.5% | [16]; at 100.0 µM 90%
inactive: [1]; at 1.2 µM 2% | [1]; at 3.7 µM 5% | [1]; at 11.0 µM 12% | [1]; at 33.0 µM 51% | [2]; at 1.2 µM 5% | [2]; at 3.7 µM 7% | [2]; at 11.0 µM 16% | [2]; at 33.0 µM 47% | [3]; at 1.2 µM -2% | [3]; at 3.7 µM 2% | [3]; at 11.0 µM 3% | [3]; at 33.0 µM 10% | [3]; at 100.0 µM 25% | [4]; at 1.2 µM 5% | [4]; at 3.7 µM 7% | [4]; at 11.0 µM 19% | [4]; at 33.0 µM 65% | [5]; at 1.2 µM 6% | [5]; at 3.7 µM 6% | [5]; [17] 0% | [5]; at 11.0 µM 23% | [5]; at 33.0 µM 49% | [5]; [18] 37% | [6]; at 1.2 µM 8% | [6]; at 3.7 µM 14% | [6]; [17] 4% | [6]; at 11.0 µM 22% | [6]; at 33.0 µM 64% | [6]; [18] 23% | [7]; at 1.2 µM 7% | [7]; at 3.7 µM 9% | [7]; at 11.0 µM 21% | [8]; [17] -7% | [8]; [18] 17% | [8]; at 50.0 µM 62.6% | [9]; at 1.2 µM 7% | [9]; at 3.7 µM 10% | [9]; at 11.0 µM 20% | [9]; at 33.0 µM 64% | [10]; [17] -27% | [10]; [18] 46% | [11]; at 1.2 µM 4% | [11]; at 3.7 µM 7% | [11]; [17] -24% | [11]; at 11.0 µM 27% | [11]; at 33.0 µM 67% | [11]; [18] 22% | [12]; at 1.2 µM 3% | [12]; at 3.7 µM 7% | [12]; at 11.0 µM 16% | [12]; at 33.0 µM 59% | [13]; at 1.2 µM 7% | [13]; at 3.7 µM 12% | [13]; at 11.0 µM 22% | [13]; at 33.0 µM 51% | [14]; at 1.2 µM 1% | [14]; at 3.7 µM 6% | [14]; at 11.0 µM 17% | [14]; at 33.0 µM 59% | [15]; [17] 6% | [15]; [18] 54% | [16]; at 1.2 µM 4% | [16]; at 3.7 µM 7% | [16]; at 11.0 µM 17% | [16]; at 33.0 µM 49%

CC(C)C1=CCC2C(=C1)CCC1C(C)(C(=O)O)CCCC21C (stereo unspecified) (tested in a mixture with another compound)
inactive: [1]; at 1.2 µM 0% | [1]; at 3.7 µM 9% | [1]; at 11.0 µM 12% | [1]; at 33.0 µM 41% | [2]; at 1.2 µM 11% | [2]; at 3.7 µM 15% | [2]; at 11.0 µM 12% | [2]; at 33.0 µM 41% | [3]; at 1.2 µM 30% | [3]; at 3.7 µM 33% | [3]; at 11.0 µM 37% | [3]; at 33.0 µM 42% | [3]; at 100.0 µM 47% | [4]; at 1.2 µM 0% | [4]; at 3.7 µM 10% | [4]; at 11.0 µM 6% | [4]; at 33.0 µM 15% | [5]; at 1.2 µM 11% | [5]; at 3.7 µM 12% | [5]; [17] 30% | [5]; at 11.0 µM 16% | [5]; at 33.0 µM 41% | [6]; at 1.2 µM 18% | [6]; at 3.7 µM 13% | [6]; [17] 29% | [6]; at 11.0 µM 15% | [6]; at 33.0 µM 54% | [7]; at 1.2 µM 13% | [7]; at 3.7 µM 22% | [7]; at 11.0 µM 19% | [7]; at 33.0 µM 34% | [8]; [17] 31% | [9]; at 1.2 µM -2% | [9]; at 3.7 µM 6% | [9]; at 11.0 µM -16% | [9]; at 33.0 µM 40% | [10]; [17] 9% | [11]; at 1.2 µM 8% | [11]; at 3.7 µM 11% | [11]; [17] 29% | [11]; at 11.0 µM 0% | [11]; at 33.0 µM 17% | [12]; at 1.2 µM -60% | [12]; at 3.7 µM -40% | [12]; at 11.0 µM -56% | [12]; at 33.0 µM 63% | [13]; at 1.2 µM 12% | [13]; at 3.7 µM 11% | [13]; at 11.0 µM 6% | [13]; at 33.0 µM 43% | [14]; at 1.2 µM 18% | [14]; at 3.7 µM 24% | [14]; at 11.0 µM 23% | [14]; at 33.0 µM 43% | [15]; [17] 40% | [16]; at 1.2 µM -5% | [16]; at 3.7 µM -9% | [16]; at 11.0 µM -20% | [16]; at 33.0 µM 15%
active: [1]; at 100.0 µM 94% | [2]; at 100.0 µM 97% | [4]; at 100.0 µM 94% | [5]; [18] 98% | [5]; at 50.0 µM 83.5% | [5]; at 100.0 µM 92% | [6]; [18] 99% | [6]; at 50.0 µM 85.2% | [6]; at 100.0 µM 94% | [7]; at 100.0 µM 97% | [8]; [18] 96% | [8]; at 50.0 µM 84.5% | [9]; at 100.0 µM 96% | [10]; [18] 98% | [10]; at 50.0 µM 89.8% | [11]; [18] 97% | [11]; at 50.0 µM 85.5% | [11]; at 100.0 µM 95% | [12]; at 100.0 µM 93% | [13]; at 100.0 µM 96% | [14]; at 100.0 µM 96% | [15]; [18] 98% | [15]; at 50.0 µM 76.5% | [16]; at 100.0 µM 88%
